Data from PubChem BioAssay AID651956 (Broad Institute, 2012).
Entries with a potency or affinity are not part of this list. Inconclusive results are not listed. A number with no mark means an inactive call.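 Rule for the calls: active = in every test run, a fitted half-maximal concentration for signal decrease at or below twice the highest tested concentration; inconclusive = runs disagree, flat 30 to 70% decrease, or poor fit; inactive = the rest.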

Assay: activation of miR-122 Renilla sensor silencing – cell-based, Huh7 psiCHECK-miR122, Renilla luciferase, cherry-picked, dose response (AID 651956);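 note: 0% = median neutral control wells and -100% = median positive control wells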
Conditions: Huh7 psiCHECK-miR122 Renilla luciferase reporter, 48 h; series mostly up to 35 µM; activity change, negative = signal decrease: at the top concentration

SMILES	activity change, negative = signal decrease
CNC(=O)C[C@@H]1CC[C@@H]2[C@@H](COc3ccc(NC(=O)c4ccccc4F)cc3C(=O)N2C)O1	0.812%
CC(=O)N1[C@H](CN(C(=O)c2ccc(F)cc2)C(C)C)[C@@H](c2ccccc2)[C@@H]1CO	6.52%
CCN(CC)CCNc1nc(-c2ccccc2)nnc1C(F)(F)F	-20.6%
COc1cccc(CNC(=O)C[C@@H]2CC[C@@H]3[C@@H](COc4ccc(NC(C)=O)cc4C(=O)N3C)O2)c1	11.7%
Cc1nn(C)cc1NC(=O)C[C@H]1CC[C@H]2[C@H](COc3ccc(NC(=O)c4cccc(F)c4)cc3C(=O)N2C)O1	74.4%
COCC(=O)N(C)C[C@@H]1[C@@H](c2ccccc2)[C@H](CO)N1C(=O)Cc1ccncc1	-13.1% [at 30 µM]
CCCCNc1cc(C)nc(NCc2ccccc2)n1	-59.7%
Cc1cc(C)cc(NC(=O)c2ccc(CSc3nnc(C)s3)cc2)c1	-31.2%
CC(=O)Nc1ccc(-c2cc(-c3ccc(NC(C)=O)cc3)nc(-c3ccc(NC(C)=O)cc3)n2)cc1	63.9%
COCC(=O)Nc1ccc2c(c1)C(=O)N(C)[C@@H]1CC[C@H](CC(=O)NCc3ccccc3F)O[C@H]1CO2	372%
O=C(C1CCOCC1)N1C[C@H]2[C@@H](c3ccccc31)[C@@H](CO)N2Cc1ccccc1	-21.2%
C/C=C/c1ccc([C@H]2[C@@H](CO)N(C(=O)C3CC3)[C@H]2CN(C)C(=O)CC2CC2)cc1	0%
CN1CCN(C(=O)C[C@H]2CC[C@@H]3[C@H](COc4ccc(NC(=O)c5cccs5)cc4C(=O)N3C)O2)CC1	-16.5%
Cc1cc2n(n1)C(c1cn(-c3ccccc3)nc1C)Nc1c(C)cccc1-2 (centres undefined)	51.5%
